Data reported in the supplement of paper PMC6992640.
± gives the standard deviation of the averaged measurements.

Tested on: HCI01 (cells of a triple-negative basal-like breast cancer xenograft)
Assay: cell viability (% of vehicle); higher = less cytotoxic
Conditions: 10 µM; 72 h
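Also: PDX cells carrying CMV promoter-driven luciferase, viability read as total photon flux per second by IVIS imaging following D-luciferin, vehicle control 0.1% DMSO.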

SMILES | cell viability
CC#CCn1c(N2CCCC(N)C2)nc2c1c(=O)n(Cc1nc(C)c3ccccc3n1)c(=O)n2C (stereo unspecified) [Linagliptin (BI-1356)] | 160 ± 22
Cc1cc2c(s1)=Nc1ccccc1NC=2N1CCN(C)CC1 [Olanzapine] | 90.18 ± 0.87
CC1(O)CC(c2nc(-c3ccc4ccc(-c5ccccc5)nc4c3)c3c(N)nccn23)C1 (stereo unspecified) [Linsitinib] | 112 ± 1.2
Cc1cn(C2CC(O)C(CO)O2)c(=O)[nH]c1=O (stereo unspecified) [Telbivudine] | 125 ± 3.9
Nc1ncnc2c1ncn2C1OC(CO)C(O)C1O (stereo unspecified) [Adenosine] | 99.7 ± 3.6
CC(=O)[C@@]1(O)CC[C@H]2[C@@H]3CCC4=CC(=O)CCC4=C3[C@@H](c3ccc(N(C)C)cc3)C[C@@]21C [Ulipristal] | 70.8 ± 48
Cc1c(OCC(F)(F)F)ccnc1CS(=O)c1nc2ccccc2[nH]1 (stereo unspecified) [Dexlansoprazole] | 188 ± 46
c1cc(CN2CCCNCCNCCCNCC2)ccc1CN1CCCNCCNCCCNCC1 [Plerixafor (AMD3100)] | 99.4 ± 11
COS(=O)(=O)[O-].C[N+]1(C)CCC(=C(c2ccccc2)c2ccccc2)CC1 [Diphemanil Methylsulfate] | 101 ± 3
CC(O)C1C(=O)N2C(C(=O)OCOC(=O)C(C)(C)C)=C(SC3CN(C4=NCCS4)C3)C(C)C12 (stereo unspecified) [Tebipenempivoxil] | 130 ± 21
CS(=O)(=O)N1CCN(Cc2cc3nc(-c4cccc5[nH]ncc45)nc(N4CCOCC4)c3s2)CC1 | 190 ± 66
O=C(NC(CO)C(O)c1ccc([N+](=O)[O-])cc1)C(Cl)Cl (stereo unspecified) [Chloramphenicol] | 109 ± 15
Cc1ccc(Nc2nccc(N(C)c3ccc4c(C)n(C)nc4c3)n2)cc1S(N)(=O)=O.Cl | 166 ± 30
NC(=O)N1CCC(CC(=O)N2CCC(C3c4ncc(Br)cc4CCc4cc(Cl)cc(Br)c43)CC2)CC1 (stereo unspecified) [Lonafarnib] | 72.5 ± 68
CC(C)OC(=O)OCOP(=O)(COC(C)Cn1cnc2c(N)ncnc21)OCOC(=O)OC(C)C.O=C(O)C=CC(=O)O (stereo unspecified) [Tenofovir Disoproxil Fumarate] | 106 ± 2.7
CC1(C)SC2C(NC(=O)C(C(=O)[O-])c3ccccc3)C(=O)N2C1C(=O)[O-].[Na+].[Na+] (stereo unspecified) [Carbenicillin, Disodium Salt] | 93 ± 4.2
CC1C(=O)OC2CC34C5CC(C(C)(C)C)C36C(OC(=O)C6O)OC4(C(=O)O5)C21O (stereo unspecified) [Ginkgolide A] | 98.9 ± 14
CNS(=O)(=O)Cc1ccc2[nH]cc(CCN(C)C)c2c1 [Sumatriptan] | 92.7 ± 1.9
Nc1nc(=O)c2c([nH]1)NCC(CNc1ccc(C(=O)NC(CCC(=O)[O-])C(=O)[O-])cc1)N2C=O.O.O.O.O.O.[Ca+2] (stereo unspecified) [Leucovorin Calcium] | 104 ± 22
Nc1nc(Cl)nc2c1ncn2C1OC(CO)C(O)C1F (stereo unspecified) [Clofarabine] | 162.3 ± 0.47
Cc1cc(C2CCCCC2)n(O)c(=O)c1 [Ciclopirox] | 93 ± 59
NC(=O)C(CCC(F)(F)F)N(Cc1ccc(-c2ncon2)cc1F)S(=O)(=O)c1ccc(Cl)cc1 (stereo unspecified) | 96 ± 23
CC(=O)O[C@@]12CO[C@@H]1C[C@H](O)[C@@]1(C)C(=O)[C@H](O)C3=C(C)[C@@H](OC(=O)[C@H](O)[C@@H](NC(=O)OC(C)(C)C)c4ccccc4)C[C@@](O)([C@@H](OC(=O)c4ccccc4)[C@H]21)C3(C)C [Docetaxel] | 154 ± 26
O=C(Oc1ccccc1C(=O)O)c1ccccc1O [Sasapyrine] | 113 ± 14
CCCNS(=O)(=O)Nc1ncnc(OCCOc2ncc(Br)cn2)c1-c1ccc(Br)cc1 [Macitentan] | 75.9 ± 56
CCCCCCCCCC(=O)NC(Cc1c[nH]c2ccccc12)C(=O)NC(CC(N)=O)C(=O)NC(CC(=O)O)C(=O)NC1C(=O)NCC(=O)NC(CCCN)C(=O)NC(CC(=O)O)C(=O)NC(C)C(=O)NC(CC(=O)O)C(=O)NCC(=O)NC(CO)C(=O)NC(C(C)CC(=O)O)C(=O)NC(CC(=O)c2ccccc2N)C(=O)OC1C (stereo unspecified) [Daptomycin] | 142 ± 4.9
COc1nc(C)nc(Cl)c1NC1=NCCN1 [Moxonidine] | 102 ± 7.2
NCCCCC(NC(CCc1ccccc1)C(=O)O)C(=O)N1CCCC1C(=O)O.O.O (stereo unspecified) [Lisinopril dihydrate] | 98.2 ± 20
Cc1cc(C2CCCCC2)n(O)c(=O)c1.NCCO [Ciclopirox ethanolamine] | 113 ± 52

Tested on: HCI03 (cells of an ER-positive luminal breast cancer xenograft)
Assay: as above
Conditions: 10 µM; 72 h

SMILES | cell viability
CC1COc2c(N3CCN(C)CC3)c(F)cc3c(=O)c(C(=O)O)cn1c23 (stereo unspecified) [Ofloxacin] | 173
Cc1cc(Nc2cc(N3CCN(C)CC3)nc(Sc3ccc(NC(=O)C4CC4)cc3)n2)n[nH]1 [VX-680 (MK-0457,Tozasertib)] | 84.3
O=C([O-])P(=O)([O-])[O-].[Na+].[Na+].[Na+] [Foscarnet Sodium] | 96.7
Cc1onc(-c2ccccc2Cl)c1C(=O)NC1C(=O)N2C1SC(C)(C)C2C(=O)[O-].O.[Na+] (stereo unspecified) [Cloxacillin Sodium] | 176
CNCc1ccc(-c2[nH]c3cc(F)cc4c3c2CCNC4=O)cc1.O=P(O)(O)O | 104
CN1CCC(OC(c2ccccc2)c2ccccc2)CC1.Cl [Diphenylpyraline HCl] | 99.9
COc1cc(OC)c(C(=O)CCCN2CCCC2)c(OC)c1.Cl [Buflomedil HCl] | 131
CC(C)(O)c1ccccc1CCC(SCC1(CC(=O)[O-])CC1)c1cccc(C=Cc2ccc3ccc(Cl)cc3n2)c1.[Na+] (stereo unspecified) [Montelukast Sodium] | 169
CC(=O)Oc1ccccc1C(=O)O [Aspirin (Acetylsalicylic acid)] | 107
CCN(CCCc1ccccc1)CCCc1ccccc1.O=C(O)CC(O)(CC(=O)O)C(=O)O [Alverine Citrate] | 95.5
CC#CCn1c(N2CCCC(N)C2)nc2c1c(=O)n(Cc1nc(C)c3ccccc3n1)c(=O)n2C (stereo unspecified) [Linagliptin (BI-1356)] | 108
Cc1cc2c(s1)=Nc1ccccc1NC=2N1CCN(C)CC1 [Olanzapine] | 107
CC1(O)CC(c2nc(-c3ccc4ccc(-c5ccccc5)nc4c3)c3c(N)nccn23)C1 (stereo unspecified) [Linsitinib] | 109
Cc1cn(C2CC(O)C(CO)O2)c(=O)[nH]c1=O (stereo unspecified) [Telbivudine] | 128
Nc1ncnc2c1ncn2C1OC(CO)C(O)C1O (stereo unspecified) [Adenosine] | 123
CC(=O)[C@@]1(O)CC[C@H]2[C@@H]3CCC4=CC(=O)CCC4=C3[C@@H](c3ccc(N(C)C)cc3)C[C@@]21C [Ulipristal] | 147

SMILES | cell viability
Cc1c(OCC(F)(F)F)ccnc1CS(=O)c1nc2ccccc2[nH]1 (stereo unspecified) [Dexlansoprazole] | 149
c1cc(CN2CCCNCCNCCCNCC2)ccc1CN1CCCNCCNCCCNCC1 [Plerixafor (AMD3100)] | 86.8
COS(=O)(=O)[O-].C[N+]1(C)CCC(=C(c2ccccc2)c2ccccc2)CC1 [Diphemanil Methylsulfate] | 121
CC(O)C1C(=O)N2C(C(=O)OCOC(=O)C(C)(C)C)=C(SC3CN(C4=NCCS4)C3)C(C)C12 (stereo unspecified) [Tebipenempivoxil] | 110
CS(=O)(=O)N1CCN(Cc2cc3nc(-c4cccc5[nH]ncc45)nc(N4CCOCC4)c3s2)CC1 | 94.8
O=C(NC(CO)C(O)c1ccc([N+](=O)[O-])cc1)C(Cl)Cl (stereo unspecified) [Chloramphenicol] | 128
Cc1ccc(Nc2nccc(N(C)c3ccc4c(C)n(C)nc4c3)n2)cc1S(N)(=O)=O.Cl | 77.2
NC(=O)N1CCC(CC(=O)N2CCC(C3c4ncc(Br)cc4CCc4cc(Cl)cc(Br)c43)CC2)CC1 (stereo unspecified) [Lonafarnib] | 121
CC(C)OC(=O)OCOP(=O)(COC(C)Cn1cnc2c(N)ncnc21)OCOC(=O)OC(C)C.O=C(O)C=CC(=O)O (stereo unspecified) [Tenofovir Disoproxil Fumarate] | 130
CC1(C)SC2C(NC(=O)C(C(=O)[O-])c3ccccc3)C(=O)N2C1C(=O)[O-].[Na+].[Na+] (stereo unspecified) [Carbenicillin, Disodium Salt] | 92.6
CC1C(=O)OC2CC34C5CC(C(C)(C)C)C36C(OC(=O)C6O)OC4(C(=O)O5)C21O (stereo unspecified) [Ginkgolide A] | 112
CNS(=O)(=O)Cc1ccc2[nH]cc(CCN(C)C)c2c1 [Sumatriptan] | 119
Nc1nc(=O)c2c([nH]1)NCC(CNc1ccc(C(=O)NC(CCC(=O)[O-])C(=O)[O-])cc1)N2C=O.O.O.O.O.O.[Ca+2] (stereo unspecified) [Leucovorin Calcium] | 102
Nc1nc(Cl)nc2c1ncn2C1OC(CO)C(O)C1F (stereo unspecified) [Clofarabine] | 175
Cc1cc(C2CCCCC2)n(O)c(=O)c1 [Ciclopirox] | 67.7
NC(=O)C(CCC(F)(F)F)N(Cc1ccc(-c2ncon2)cc1F)S(=O)(=O)c1ccc(Cl)cc1 (stereo unspecified) | 142
